Measured values as given in PubChem BioAssay (NCI).
About 79,000 compounds went through this panel and 15% of them were active in at least one assay; those are over-represented in the sample as a whole. Values without a mark were called inactive. Active and inactive are the calls of the source. Cut-off read from the data, not from the text of the source: active = growth inhibition above about 70%; inactive = the rest.

Assay: NCI Yeast Anticancer Drug Screen. Data for the sgs1 mgt1 strain (AID 161);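 note: 0% = growth of cultures given vehicle only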
Conditions: S. cerevisiae sgs1 mgt1 strain, stronger effect = higher value
Method: Growth inhibition of yeast strains with defined genetic alterations is measured as a screen for potential anti-cancer activity. Selected strains with alterations in DNA damage repair or cell cycle control were exposed to compounds and growth inhibition was measured relative to vehicle treated controls. The strain used in this assay is sgs1 mgt1

[1] = at 5.0 µM (retest, dose inferred, filed as 0.5)
[2] = at 50.0 µM (retest, dose inferred, filed as 5.0)

Row | Structure (SMILES) | growth inhibition [1] [%] | growth inhibition [2] | growth inhibition (at 50.0 µM)
1 | C=CC(C)(C)N1C(=O)C(C(C)=O)=C(O)C1Cc1c[nH]c2ccccc12 (configuration not stated) | 18 | 73% (active) | 52.8%
2 | CN(C)CC(CN(C)C)C(=O)/C=C/c1ccc(Cl)cc1Cl | 15 | 99% (active) | 48.7%
3 | COC(=O)C1CCCCC1C(=O)Nc1ccccc1 (configuration not stated) | 0 | -26% | 15.4%
4 | COc1cc(NCCCCNCC(C)(C)C)c2ncccc2c1 | 1 | 28% | 51.8%
5 | O=C1C(/C=C/c2ccc(Cl)cc2)=NNC2N1N=C1NC(=O)C3(NN12)c1ccccc1-c1ccccc13 (configuration not stated) | -4 | 22% | 73.5% (active)
6 | O=S1(=O)CCC2=CC(C(F)(F)F)=CC(C(F)(F)F)=CN21 | 59 | 98% (active) | 94.4% (active)
7 | O=C1NC(c2cccc(OCc3ccccc3)c2)Nc2ccccc21 (configuration not stated) | 5 | 35% | 63.9%
8 | CCOC(=O)Nc1ccc(C)c(NC(=O)OCC)c1 | 11 | 57% | 4.65%
9 | CCCCCCC1OCC(O)C(OCCCC)O1 (configuration not stated) | -4 | 16% | 11.2%
10 | CS(=O)(=O)O.[Ag] | -25 | 99% (active) | 93.5% (active)
11 | Nc1ccc(/C=C/c2ccc3cccnc3c2)cc1 | 3 | 50% | 46.2%
12 | COC1=CCC23C(=O)C=CC(=O)C2(C1)C(=O)c1ccccc1C3=O (configuration not stated) | -2 | 76% (active) | 74.7% (active)
13 | CC(C)C(=O)CC(Sc1ccc(N)cc1)c1ccccc1 (configuration not stated) | -26 | 87% (active) | 53%
14 | O=C1C(=O)c2cccc([N+](=O)[O-])c2-c2ccccc21 | 31 | 99% (active) | 98.9% (active)
